# Screening results: PubChem, National Center for Advancing Translational Sciences (NCATS)
# HCMV inh: qHTS Assay for inhibitors of the human cytomegalovirus (HCMV); activity change, negative = inhibition, % at 57.5 µM; 410,000 compounds, 4.5% hits; HFF cells, HCMV-luciferase reporter, 72 h; active compounds read low; in the data active = activity change below about -60%; inconclusive = no clear call, values can overlap the other calls; inactive = above about -39%
#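 Two compound doses tested in HFFs infected with HCMV-luciferase, MOI 1 PFU/cell, 72 h at 37C. Lysate luminescence read with OneGlo; data normalized against buffer-only and 10uM Salinomycin inhibitor controls.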
# HCV inh: qHTS Assay for Inhibitors of Hepatitis C Virus (HCV). Huh7.5.1 HCVcc-Cre infection, luciferase reporter, 44 h. Potency, µM (series often up to 41.8 µM), inactives show at the top dose activity change, negative = inhibition, most hits filed as inhibitors. AID 651820, 2012. 340,000 compounds, 3.4% hits; active = well fitted inhibition curve with a large enough effect; inconclusive = small, poorly fitted or top-dose-only effect, or another doubt; inactive = no such curve, though single readings can be large or run the other way; also: potency is read from the fitted curve at half-maximal effect
#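 HCVcc-Cre virus at an moi near 0.5 was added right after compound to cells cultured 4 h from seeding (1,000 cells/well). Luciferase activity was determined 44 h later, 15 min after substrate addition at RT.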
# LASV entry inh: qHTS for Inhibitors of binding or entry into cells for Lassa Virus | 300,000 compounds, 1.2% hits | AID 540256, 2011 | Lassa virus pseudotype entry inhibition, cell reporter | Potency, µM (highest dose often 37.9 µM), for inactives: at the highest dose activity change, negative = inhibition, usual class: inhibitors; calls by dose curve; tested in HEK293 cells; also: potency is read from the fitted curve at half-maximal effect; nearly all actives have a fitted effect of over 50% in size
# Marburg entry inh: qHTS for inhibitors of binding or entry into cells for Marburg Virus; Marburg virus pseudotyped entry inhibition, cell reporter; Potency, µM (top dose mostly 37.8 µM), inactives show top-dose activity change, negative = inhibition, usual class: inhibitors; 300,000 compounds, 1.8% hits; calls by dose curve; tested in HEK293 cells; also: potency is read from the fitted curve at half-maximal effect
# VACV mCherry inh: qHTS for Stage-Specific Inhibitors of Vaccinia Orthopoxvirus: mCherry Reporter Primary qHTS | 310,000 compounds, 0.63% hits | Potency, µM (series often up to 36.5 µM), for inactives: at the top dose activity change, negative = inhibition, actives largely listed as inhibitors | Vaccinia virus mCherry reporter infection, fluorescence | AID 720579, 2013; calls by dose curve; tested in A549 cells; also: potency is read from the fitted curve at half-maximal effect; nearly all actives have a fitted effect of over 35% in size
# VACV Venus inh: qHTS for Stage-Specific Inhibitors of Vaccinia Orthopoxvirus: Venus Reporter Primary qHTS; Vaccinia virus Venus reporter expression, fluorescence; Potency, µM (top dose mostly 36.5 µM), for inactives: at the top dose activity change, negative = inhibition, actives largely listed as inhibitors; 330,000 compounds, 0.46% hits; AID 720580, 2013; calls by dose curve; tested in A549 cells; also: potency is read from the fitted curve at half-maximal effect; nearly all actives have a fitted effect of over 30% in size
# Numbers without * were called inactive; i = inactive; ? = inconclusive; / = no result shown; ! = not active in a repeat; [ ] = remark or other dose. A selection: hits, their analogues and other compounds. The true share with any hit is near 7.8%. % is scaled to controls: 0 for no effect and ±100 for the full control effect.
SMILES,HCMV inh,HCV inh,LASV entry inh,Marburg entry inh,VACV mCherry inh,VACV Venus inh
O=C(c1ccc([N+](=O)[O-])s1)N1CCN(c2ccccc2)CC1,-96*,?,/,3%,-25%,?
COc1ccccc1CNC(=O)COC(=O)c1c(C)nn(-c2ccccc2)c1Cl,-5,11µM*,/,/,/,/
O=C(c1ccccc1)c1ccc(OCCOCCN2CCN(Cc3ccccc3)CC2)cc1,-26,14µM*,-2%,?,?,-26%
COCCN1C(=O)NC(CCc2ccccc2)C(C(C)=O)=C1C (stereo not given),/,/,/,5%[14.2 µM],/,/
CCN(CC)c1ccc(NC(=O)c2ccc(=O)[nH]c2)cc1S(=O)(=O)Nc1ccccc1OC,9,22µM*,-29%[46.1 µM],?,i,-25%
CC(=O)N(Cc1ccc(F)cc1)C1=C(NCc2ccccc2)C(=O)c2ccccc2C1=O,/,5µM*,6.3µM*,?,2.5µM*,3.5µM*
COc1ccc(C2CC(=O)N(CC(=O)Nc3ccc(C(F)(F)F)cc3)c3ccccc3S2)cc1 (stereo not given),-16,/,/,?,-20%,-13%
O=C(Oc1ccc(C(=S)N2CCOCC2)cc1)c1ccc(Br)cc1,-60*,-10%,-15%,8%,-22%,-13%
CO/N=C(\C(=O)N[C@@H]1C(=O)N2C(C(=O)OCOC(=O)C(C)(C)C)=C(/C=C\c3scnc3C)CS[C@H]12)c1csc(N)n1,/,/,/,/,i,-5%
COc1cccc(CN(C(=O)c2oc3ccc(Br)cc3c2C)C2CCS(=O)(=O)C2)c1 (stereo not given),-8,/,?,?,-8%,-8%
COc1nc(N2CCOCC2)nc(-n2cccc2)n1,18,0.89µM*,9%,?,/,/
CC(C)c1ccc(Nc2ncnc3onc(-c4ccc(F)cc4)c23)cc1,-24,/,?,/,-19%,-16%
COc1ccc(-c2noc(-c3cc(C(C)C)[nH]n3)n2)cc1,-8,/,?,/,-9%[7.34 µM],-8%[7.34 µM]
COc1ccc(NC(=O)c2cc([N+](=O)[O-])ccc2N2CCNCC2)cc1,-32,-2%,18%,-26%[46.1 µM],-6%,-15%
CCN(CC)S(=O)(=O)c1ccc(C(=O)NCc2cccs2)cc1,-23,-10%,2.9µM*,10%,/,/
Cc1cc(=O)n2c(C(=O)Nc3ccc(C)c(Cl)c3)c(C(=O)Nc3ccccc3)sc2n1,-15,/,?,-8%[46.1 µM],4%,5%
COC(=O)N/N=C/c1c(C)c(C(=O)c2ccc(F)cc2)n2ccccc12,-25,?,?,?,i,-10%
Cc1c(/C=N/NC(=O)c2ccc(O)cc2)c2ccccn2c1C(=O)c1ccc(F)cc1,56,?,11µM*,?,-26%,?
CN(Cc1ccccc1)C(c1cc2ccccc2o1)c1nnnn1C(C)(C)C (stereo not given),?,/,/,/,7%,-2%
COc1ccc(F)c(CN2CCC3(CCC(CNC(=O)c4cc(C)nn4C)O3)CC2)c1 (stereo not given),/,/,/,/,-16%,-10%
CCOc1ccc(NC(=O)Cc2coc3ccc(C)cc23)cc1,-8,/,?,-12%[46.1 µM],-22%,-13%
CCOC(=O)c1c(-c2ccc([N+](=O)[O-])cc2)[nH]c2ccc(C)cc12,-22,/,/,/,/,/
CCn1c(CSc2nnc(-c3ccc4c(c3)OCO4)o2)nc2cc(S(=O)(=O)N(C)C)ccc21,-82*,?,-8%,-21%,/,/
N=C(N)c1ccc(OCCCCCOc2ccc(C(=N)N)cc2)cc1,-89*,2.2µM*!,?,?,?,-29%
Cc1ccc(Oc2ccc(OCC(=O)NC(CC(C)C)C(=O)O)cc2)cc1 (stereo not given),-65*,13%,0%,?,-3%,-1%
CCOC(=O)[C@]12Cc3c(cc(OC)c(OC)c3OC)[C@H]1N(CCC(=O)OC)C(=O)c1ccccc12,-108*,/,/,/,?,?
O=C(c1ccccc1)C(CCc1ccccn1)CCc1ccccn1,-11,-20%,17%,?,-15%,-7%
COc1ccc(NC(=O)Nc2ccccc2SC)cc1OC,-1,?,/,/,-6%,-6%
CCOC(=O)c1c(NC(=O)c2ccccc2Cl)sc2c1CCCC2,-25,/,?,/,-8%,-3%
CCc1ccc(NC(=O)CSc2nccn2-c2ccc(OC)cc2)cc1,-100*,/,-26%[46.1 µM],/,-3%,-23%
